# Test results as given in PubChem BioAssay.
# Several values for one entry are separate records, joined by “and”; a condition that tells them apart may be missing. Equal values may be shown once. For some assays here: Entries with a potency or affinity are not part of this list. Activity calls are given as the source filed them.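 How the source made its calls, unless noted: active means compounds killing one labelled cell type while sparing the other, by normalised counts and ratio limits, not self-fluorescent; inactive means the rest.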
# What was measured:
# [1] = EMT-state selective cytotoxicity in co-culture – imaging, PC-3E GFP, TEM4-18 mCherry, primary screen (AID 1345086); conditions: PC-3E GFP / TEM4-18 mCherry co-culture, imaging cell counts, at 1 µM; for red/green cell ratio (normalised): actives lie on both sides, counts scaled to control wells, 1 = unselective;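 on all read-outs here: cells exposed to compound for 72 h before imaging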;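 on red/green cell ratio (normalised): normalised mesenchymal count divided by normalised epithelial count so high means epithelial killing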
# [2] = yeast 75Q aggregation reduction – 75Q-TubU reporter (AID 1593); conditions: Yeast 75Q polyglutamine aggregation reporter
# [3] = restoration of touch response, mutant HTT neurons – whole organism, C. elegans mechanosensory neurons, N-terminal huntingtin (AID 1599); conditions: C. elegans polyQ-huntingtin mechanosensory neurons, stronger effect = higher value
# [4] = blockers of cytochrome c efflux from mitochondria – biochemical, purified mitochondria (AID 1603); conditions: stronger effect = lower value;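 further: mouse liver mitochondria challenged with calcium chloride; signal normalized to the plate average as 100%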
# [5] = polyglutamine aggregate formation blockers (AID 1604); conditions: polyglutamine-induced protein aggregation inhibition assay; stronger effect = higher value; tested at 2.5 µM
# [6] = glutamate transport activators, MN-1 cells, MN-1 cell line (AID 1612); conditions: MN-1 motor neuron cells, stronger effect = higher value;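 further: tested at 1 µM final; 0% = mean of DMSO vehicle wells on each plate; positive means more glutamate uptake than control and negative means less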
# [7] = 75Q-TubH aggregate inhibition, S. cerevisiae, yeast (AID 1616); conditions: S. cerevisiae 75Q-TubH polyglutamine aggregation suppression; stronger effect = higher value
# [8] = compounds altering circadian rhythm period length – cell-based, LOPAC library, luminescence reporter (AID 2774; call rule not given here;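 further: values are relative to mean of DMSO wells on each plate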); conditions: circadian reporter cells, at 7 µM, actives lie on both sides
# [9] = compounds altering Cy5-DNA-NS3h complex signal – biochemical, LOPAC1280, artefact control for HCV NS3 helicase inhibitor project (AID 687037; call rule not given here); conditions: Cy5-DNA-NS3h complex fluorescence interference counterscreen
# [10] = test system: Aerobactin synthetase IucA (Klebsiella pneumoniae); test: inhibition of K. pneumoniae IucA enzyme – biochemical, Tocris library, absorbance (AID 1345561; call rule not given here;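 further: 100% = enzyme without compound and 0% = no enzyme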); conditions: purified IucA enzyme assay, absorbance (OD) read-out; stronger effect = lower value;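 tested at 8 µM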
# [11] = viability loss with induced miR-34 in A549 – imaging, A549 dox-inducible miR-34, nuclei and caspase counts, primary screen (AID 1347080;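 active means compounds whose cell count with miR-34 switched on is under 0.7 times the count with it off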); conditions: A549 miR-34 inducible, Hoechst nuclei count, 48 h
# [12] = chitosan synthesis blockers in C. neoformans – flow cytometry, Cibacron Brilliant Red staining (AID 1347148; call rule not given here;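 further: compound exposure lasted three days at 37 degrees C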); conditions: Cryptococcus neoformans chitosan, stronger effect = lower value; at 10 µM unless noted
# [13] = blockers of polyQ-driven CASP3 activation – cell-based (AID 1583); conditions: polyglutamine-induced caspase-3 activation, cell assay; stronger effect = higher value;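 tested at 10 µM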
# [14] = galactose survival enhancers in mitochondrial complex I cybrids – cell-based, galactose medium, ATP luminescence, primary screen (AID 1645843;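 active means z-score of at least 1.8 in each of two replicates, scored against plate mean and spread of sample wells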;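 further: positive z means more ATP and so rescue of galactose-driven cybrid death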); conditions: complex I mutant cybrid cells, 72 h, stronger effect = higher value
# [15] = target: Mitogen-activated protein kinase 7 (Homo sapiens) (UniProt Q13164); test: Gal4-ERK5 driven luciferase induction – cell-based, HTS, primary screen (AID 1508626;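 active means luciferase signal above three times the same-plate solvent-only control wells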;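 further: luciferase driven by Gal4-ERK5 fusion binding five Gal4 sites before minimal TATA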); conditions: HeLa Gal4-ERK5 transactivation, 18 h, at 5 µM, stronger effect = higher value
# Sequence of Mitogen-activated protein kinase 7 (Homo sapiens) (Q13164 whole entry, looked up, the tested form may be a part): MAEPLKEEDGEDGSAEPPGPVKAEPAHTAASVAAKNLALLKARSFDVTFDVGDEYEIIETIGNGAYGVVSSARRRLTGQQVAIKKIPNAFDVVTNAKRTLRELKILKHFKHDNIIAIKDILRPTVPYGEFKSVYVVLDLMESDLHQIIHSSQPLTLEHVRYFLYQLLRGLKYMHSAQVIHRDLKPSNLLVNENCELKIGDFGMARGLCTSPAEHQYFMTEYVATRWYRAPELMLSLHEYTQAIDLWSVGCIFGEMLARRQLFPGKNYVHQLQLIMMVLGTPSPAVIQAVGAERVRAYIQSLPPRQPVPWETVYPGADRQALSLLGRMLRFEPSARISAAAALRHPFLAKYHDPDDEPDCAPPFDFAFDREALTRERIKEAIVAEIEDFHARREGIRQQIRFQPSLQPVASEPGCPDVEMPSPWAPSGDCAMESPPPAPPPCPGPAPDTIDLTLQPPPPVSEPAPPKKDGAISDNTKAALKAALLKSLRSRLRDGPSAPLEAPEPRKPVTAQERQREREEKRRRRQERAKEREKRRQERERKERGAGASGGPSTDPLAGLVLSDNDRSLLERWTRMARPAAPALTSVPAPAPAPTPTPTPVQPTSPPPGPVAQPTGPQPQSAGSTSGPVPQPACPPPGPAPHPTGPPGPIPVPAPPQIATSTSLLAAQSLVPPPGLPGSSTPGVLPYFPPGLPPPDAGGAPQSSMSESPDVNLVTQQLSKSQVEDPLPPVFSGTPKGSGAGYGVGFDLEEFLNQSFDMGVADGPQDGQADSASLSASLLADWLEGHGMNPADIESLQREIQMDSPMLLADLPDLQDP
# [16] = measured here: epithelial PC-3E GFP cell survival
# [17] = measured here: mesenchymal TEM4-18 mCherry cell survival
# [18] = stronger effect = lower value, cell number ratio, induced over uninduced
# [19] = measured here: relative caspase fold change +Dox/-Dox
# [20] = measured here: total cells with miR-34 induction, stronger effect = lower value
# [21] = measured here: total cells without miR-34 induction
smiles,measurement,setting,value
O=C(O)CNc1ccc(Cl)cc1[N+](=O)[O-],red/green cell ratio (normalised),[1],1.05 (inactive)
same,normalised cell number,[1]; [16],1.11
same,normalised cell number,[1]; [17],1.17
CC1CN(c2c(F)c(N)c3c(=O)c(C(=O)O)cn(C4CC4)c3c2F)C[C@H](C)N1 (stereo partly specified),red/green cell ratio (normalised),[1],0.99 (inactive)
same,normalised cell number,[1]; [16],1.03
same,normalised cell number,[1]; [17],1.02
C[C@@H]1C=C2C=C[C@@](C)(O)[C@](C)(C(=O)CCO)[C@H]2[C@@H](O)C1,red/green cell ratio (normalised),[1],0.85 (inactive)
same,normalised cell number,[1]; [16],1.08
same,normalised cell number,[1]; [17],0.91
CCC(/C=C/[C@@H](C)[C@H]1CCC2C3CC=C4C[C@@H](O)CC[C@]4(C)C3CC[C@@]21C)C(C)C (stereo partly specified),red/green cell ratio (normalised),[1],1.07 (inactive)
same,normalised cell number,[1]; [16],1.13
same,normalised cell number,[1]; [17],1.2
Clc1ccc(Br)cc1OCC1CCCNC1 (stereo unspecified),red/green cell ratio (normalised),[1],0.91 (inactive)
same,normalised cell number,[1]; [16],1.28
same,normalised cell number,[1]; [17],1.17
C/C=C/CC(C)C(O)C1C(=O)NC(CC)C(=O)N(C)CC(=O)N(C)C(CC(C)C)C(=O)NC(C(C)C)C(=O)N(C)C(CC(C)C)C(=O)NC(C)C(=O)NC(C)C(=O)N(C)C(CC(C)C)C(=O)N(C)C(CC(C)C)C(=O)N(C)C(C(C)C)C(=O)N1C (stereo unspecified),score,[2],1.51
same,rescue above control,[3],1.62
same,cytochrome c release ratio,[4],0.93
same,inhibition of aggregation,[5],77.8%
same,glutamate uptake change,[6],-28.6%
same,aggregation suppression score,[7],1.73
same,period change,[8],-0.005 h (inactive)
same,fluorescence ratio (interference),[9],0.9 (inactive)
same,red/green cell ratio (normalised),[1],0.77 (inactive)
same,normalised cell number,[1]; [16],0.27
same,normalised cell number,[1]; [17],0.21
same,remaining activity,[10],111% (inactive)
same,fold change,[11]; [18],1.04 (inactive) and 1.06 (inactive) and 0.898 (inactive)
same,fold change,[11]; [19],1.1 and 0.674 and 2.07
same,fold fluorescence,[12],18.1 [at 41.6 µM] (inactive)
CC(C)C[C@@H](NC(=O)OCC1c2ccccc2-c2ccccc21)C(=O)O,inhibition,[13],-9.47%
same,score,[2],-0.27
same,rescue above control,[3],2.38
same,cytochrome c release ratio,[4],0.77
same,inhibition of aggregation,[5],-14.3%
same,glutamate uptake change,[6],4.64%
same,aggregation suppression score,[7],0.0751
same,red/green cell ratio (normalised),[1],0.8 (inactive)
same,normalised cell number,[1]; [16],1.21
same,normalised cell number,[1]; [17],0.97
same,remaining activity,[10],97.5% (inactive)
same,fold change,[11]; [18],0.883 (inactive)
same,fold change,[11]; [19],0.962
same,cell count,[11]; [20],8270
same,cell count,[11]; [21],9370
same,z-score,[14],-0.5 (inactive)
CC(=O)C(C)(C)[C@H]1OC2CC[C@@]3(C)[C@@](O)(CC[C@H]4Cc5c([nH]c6ccccc56)[C@@]43C)C2=CC1=O (stereo partly specified),red/green cell ratio (normalised),[1],0.87 (inactive)
same,normalised cell number,[1]; [16],1.15
same,normalised cell number,[1]; [17],1
CO/N=C(/C(=O)NC1C(=O)N2C(C(=O)O)=C(C[N+]3(C)CCCC3)CSC12)c1csc(N)n1 (stereo unspecified),red/green cell ratio (normalised),[1],1.01 (inactive)
same,normalised cell number,[1]; [16],1.21
same,normalised cell number,[1]; [17],1.22
COc1ccc(-c2coc3cc(OC)ccc3c2=O)cc1,red/green cell ratio (normalised),[1],0.82 (inactive)
same,normalised cell number,[1]; [16],1.34
same,normalised cell number,[1]; [17],1.09
CC(=O)NC1[C@@H](O)C2OC(c3ccccc3)OCC2O[C@H]1Sc1ccccc1 (stereo partly specified),red/green cell ratio (normalised),[1],1.03 (inactive)
same,normalised cell number,[1]; [16],1.06
same,normalised cell number,[1]; [17],1.09
NCCOB(c1ccccc1)c1ccccc1,red/green cell ratio (normalised),[1],1.1 (inactive)
same,normalised cell number,[1]; [16],0.8
same,normalised cell number,[1]; [17],0.89
same,remaining activity,[10],110% (inactive)
same,fold change,[11]; [18],0.925 (inactive)
same,fold change,[11]; [19],0.886
same,cell count,[11]; [20],8820
same,cell count,[11]; [21],9540
same,luciferase signal,[15],120 AU (inactive)
same,z-score,[14],1.9 (inactive)
CC(=O)N[C@@H]1[C@@H](OC(C)C(=O)O)[C@H](O)[C@@H](CO)O[C@H]1O (stereo partly specified),red/green cell ratio (normalised),[1],0.95 (inactive)
same,normalised cell number,[1]; [16],1.06
same,normalised cell number,[1]; [17],1
